Some of the results follow. How many sequences the whole screen found active is unknown.
Biological target: furin, P09958
Experiment: furin cleavage Z-score vs untreated control; higher = more cleavage, active = 3.5 or more, inactive = 1 or less, 8 variable residues between constant flanks
Method in brief: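 Sequencing of released DNA, tagged with adapters by PCR, gave read counts used as abundance. That DNA was freed when purified furin cut N-terminally bead-bound 8-mer peptides fused to a cDNA oligonucleotide, in 0.01 ml reactions at 1:10 enzyme:substrate in 50 mM HEPES pH 7.5 with CaCl2 and NaCl, lasting 7.5, 15 or 30 min. The cleavage Z-score was the lowess-adjusted log count versus furin-free reactions, scaled by median absolute deviation.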

Sequence of furin, P09958 (P09958 whole entry): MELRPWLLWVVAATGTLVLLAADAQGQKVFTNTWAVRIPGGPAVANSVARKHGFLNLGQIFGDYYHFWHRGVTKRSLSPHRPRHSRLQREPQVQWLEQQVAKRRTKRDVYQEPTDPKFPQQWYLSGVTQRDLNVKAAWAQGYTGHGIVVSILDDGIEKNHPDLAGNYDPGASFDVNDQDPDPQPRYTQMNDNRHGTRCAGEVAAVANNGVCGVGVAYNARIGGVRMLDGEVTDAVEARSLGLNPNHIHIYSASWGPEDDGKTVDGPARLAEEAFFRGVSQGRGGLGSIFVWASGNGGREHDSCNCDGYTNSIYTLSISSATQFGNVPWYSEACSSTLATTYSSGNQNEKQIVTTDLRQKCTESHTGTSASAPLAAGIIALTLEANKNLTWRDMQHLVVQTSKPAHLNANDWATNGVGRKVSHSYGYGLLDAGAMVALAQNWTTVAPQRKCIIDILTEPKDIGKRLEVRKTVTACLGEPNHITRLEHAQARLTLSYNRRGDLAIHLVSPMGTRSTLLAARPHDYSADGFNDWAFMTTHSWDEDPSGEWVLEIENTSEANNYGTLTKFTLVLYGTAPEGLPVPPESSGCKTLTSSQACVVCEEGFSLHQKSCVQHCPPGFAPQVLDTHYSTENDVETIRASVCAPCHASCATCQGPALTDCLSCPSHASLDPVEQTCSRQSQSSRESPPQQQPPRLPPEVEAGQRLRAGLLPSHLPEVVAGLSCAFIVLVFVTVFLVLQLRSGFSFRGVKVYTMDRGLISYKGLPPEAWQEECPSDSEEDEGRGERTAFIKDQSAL

Sequence: CAKCTTPCSGAGNASASA [HC1954]
- furin cleavage Z-score (7.5 min): -0.367 (inactive)
- furin cleavage Z-score (15 min): 0.0622 (inactive)
- furin cleavage Z-score (30 min): 0.776 (inactive)

Sequence: CAEVVTSTWKAGNASASA [HC2254]
- furin cleavage Z-score (7.5 min): -0.33 (inactive)
- furin cleavage Z-score (15 min): -0.194 (inactive)
- furin cleavage Z-score (30 min): 1.09

Sequence: CAGVCCSMSYAGNASASA [HC1996]
- furin cleavage Z-score (7.5 min): -0.333 (inactive)
- furin cleavage Z-score (15 min): -0.0583 (inactive)
- furin cleavage Z-score (30 min): 0.735 (inactive)

Sequence: CAQMYTNVDQAGNASASA [HC710]
- furin cleavage Z-score (7.5 min): 0.349 (inactive)
- furin cleavage Z-score (15 min): -0.937 (inactive)
- furin cleavage Z-score (30 min): 0.488 (inactive)

Sequence: CARRKRAKVEAGNASASA [FS-3051]
- furin cleavage Z-score (7.5 min): 2.74
- furin cleavage Z-score (15 min): 5.28 (active)
- furin cleavage Z-score (30 min): 7.03 (active)

Sequence: CARRKRAVNPAGNASASA [FS-2294]
- furin cleavage Z-score (7.5 min): 5.19 (active)
- furin cleavage Z-score (15 min): 3.83 (active)
- furin cleavage Z-score (30 min): 4.64 (active)

Sequence: CARRMRRAGQAGNASASA [FS-2178]
- furin cleavage Z-score (7.5 min): 3.82 (active)
- furin cleavage Z-score (15 min): 5.28 (active)
- furin cleavage Z-score (30 min): 6.43 (active)

Sequence: CALRKRSVDQAGNASASA [FS-1884]
- furin cleavage Z-score (7.5 min): 6.21 (active)
- furin cleavage Z-score (15 min): 7.15 (active)
- furin cleavage Z-score (30 min): 6.93 (active)

Sequence: CANWTRGERCAGNASASA [HC483]
- furin cleavage Z-score (7.5 min): 0.47 (inactive)
- furin cleavage Z-score (15 min): 1.14
- furin cleavage Z-score (30 min): 0.279 (inactive)

Sequence: CAFVVTSTWVAGNASASA [HC2147]
- furin cleavage Z-score (7.5 min): 0.62 (inactive)
- furin cleavage Z-score (15 min): 0.171 (inactive)
- furin cleavage Z-score (30 min): -0.5 (inactive)

Sequence: CAGENLYFQGAGNASASA [TV2]
- furin cleavage Z-score (7.5 min): -1.7 (inactive)
- furin cleavage Z-score (15 min): -0.261 (inactive)
- furin cleavage Z-score (30 min): -0.768 (inactive)

Sequence: CAVVCCHMSYAGNASASA [HC109]
- furin cleavage Z-score (7.5 min): 1.01
- furin cleavage Z-score (15 min): -0.749 (inactive)
- furin cleavage Z-score (30 min): 0.554 (inactive)

Sequence: CAGAYMSKAHAGNASASA [HC793]
- furin cleavage Z-score (7.5 min): -0.996 (inactive)
- furin cleavage Z-score (15 min): -1.61 (inactive)
- furin cleavage Z-score (30 min): -0.903 (inactive)

Sequence: CASTPCSHHLAGNASASA [HC2535]
- furin cleavage Z-score (7.5 min): 0.275 (inactive)
- furin cleavage Z-score (15 min): 0.419 (inactive)
- furin cleavage Z-score (30 min): -0.167 (inactive)

Sequence: CARRKRKEKQAGNASASA [FS-3231]
- furin cleavage Z-score (7.5 min): -1.72 (inactive)
- furin cleavage Z-score (15 min): -1.54 (inactive)
- furin cleavage Z-score (30 min): 0.219 (inactive)

Sequence: CARRKRSVAQAGNASASA [FS-1919]
- furin cleavage Z-score (7.5 min): 4.44 (active)
- furin cleavage Z-score (15 min): 4.31 (active)
- furin cleavage Z-score (30 min): 4.11 (active)

Sequence: CARMKRSRCPAGNASASA [FS-2721]
- furin cleavage Z-score (7.5 min): 5.18 (active)
- furin cleavage Z-score (15 min): 7.21 (active)
- furin cleavage Z-score (30 min): 5.91 (active)

Sequence: CAREDRFFCPAGNASASA [FS-2001]
- furin cleavage Z-score (7.5 min): -0.0818 (inactive)
- furin cleavage Z-score (15 min): 0.295 (inactive)
- furin cleavage Z-score (30 min): -0.529 (inactive)

Sequence: CARRKRSRKPAGNASASA [FS-1835]
- furin cleavage Z-score (7.5 min): 6.72 (active)
- furin cleavage Z-score (15 min): 6.37 (active)
- furin cleavage Z-score (30 min): 6.82 (active)

Sequence: CARMKRFRVDAGNASASA [FS-2719]
- furin cleavage Z-score (7.5 min): -0.757 (inactive)
- furin cleavage Z-score (15 min): 0.996 (inactive)
- furin cleavage Z-score (30 min): 1.75

Sequence: CARRKKARGPAGNASASA [FS-2776]
- furin cleavage Z-score (7.5 min): 0.453 (inactive)
- furin cleavage Z-score (15 min): -0.0472 (inactive)
- furin cleavage Z-score (30 min): -0.48 (inactive)

Sequence: CARRKRYRNFAGNASASA [FS-1836]
- furin cleavage Z-score (7.5 min): 1.23
- furin cleavage Z-score (15 min): 0.582 (inactive)
- furin cleavage Z-score (30 min): 2.95

Sequence: CATPCTCGSSAGNASASA [HC721]
- furin cleavage Z-score (7.5 min): -1.49 (inactive)
- furin cleavage Z-score (15 min): -2.13 (inactive)
- furin cleavage Z-score (30 min): -1.32 (inactive)

Sequence: CAEECSQHLPAGNASASA [HC1015]
- furin cleavage Z-score (7.5 min): 0.447 (inactive)
- furin cleavage Z-score (15 min): 0.0813 (inactive)
- furin cleavage Z-score (30 min): -0.935 (inactive)

Sequence: CAEEIRVNRSAGNASASA [FS-229]
- furin cleavage Z-score (7.5 min): 2.33
- furin cleavage Z-score (15 min): 0.724 (inactive)
- furin cleavage Z-score (30 min): 1.69

Sequence: CAPRARKNRSAGNASASA [FS-949]
- furin cleavage Z-score (7.5 min): 12.3 (active)
- furin cleavage Z-score (15 min): 12.6 (active)
- furin cleavage Z-score (30 min): 8.81 (active)

Sequence: CATTTRKNRSAGNASASA [FS-1498]
- furin cleavage Z-score (7.5 min): 8.64 (active)
- furin cleavage Z-score (15 min): 11 (active)
- furin cleavage Z-score (30 min): 7.73 (active)

Sequence: CALRARKNRSAGNASASA [FS-942]
- furin cleavage Z-score (7.5 min): 8.1 (active)
- furin cleavage Z-score (15 min): 8.12 (active)
- furin cleavage Z-score (30 min): 6.93 (active)

Sequence: CAPRARSRRSAGNASASA [FS-1053]
- furin cleavage Z-score (7.5 min): 9.77 (active)
- furin cleavage Z-score (15 min): 10.8 (active)
- furin cleavage Z-score (30 min): 8.95 (active)

Sequence: CATTTCSGSWAGNASASA [HC1878]
- furin cleavage Z-score (7.5 min): -0.962 (inactive)
- furin cleavage Z-score (15 min): 0.367 (inactive)
- furin cleavage Z-score (30 min): -0.313 (inactive)

Sequence: CAPRAAERRSAGNASASA [FS-74]
- furin cleavage Z-score (7.5 min): -1.2 (inactive)
- furin cleavage Z-score (15 min): -1.99 (inactive)
- furin cleavage Z-score (30 min): -1.56 (inactive)

Sequence: CALRAYMNTPAGNASASA [HC930]
- furin cleavage Z-score (7.5 min): 0.0194 (inactive)
- furin cleavage Z-score (15 min): -1.18 (inactive)
- furin cleavage Z-score (30 min): 0.0807 (inactive)

Sequence: CAEVVTSTHVAGNASASA [HC2235]
- furin cleavage Z-score (7.5 min): -0.582 (inactive)
- furin cleavage Z-score (15 min): 0.167 (inactive)
- furin cleavage Z-score (30 min): -1.55 (inactive)

Sequence: CAVCGDDLVVAGNASASA [HC1528]
- furin cleavage Z-score (7.5 min): -2.27 (inactive)
- furin cleavage Z-score (15 min): -1.44 (inactive)
- furin cleavage Z-score (30 min): -0.381 (inactive)

Sequence: CADLVVICESAGNASASA [HC1530]
- furin cleavage Z-score (7.5 min): 0.357 (inactive)
- furin cleavage Z-score (15 min): -1.48 (inactive)
- furin cleavage Z-score (30 min): 1.02

Sequence: CAPPGSVTVPAGNASASA [HC836]
- furin cleavage Z-score (7.5 min): 0.584 (inactive)
- furin cleavage Z-score (15 min): 0.308 (inactive)
- furin cleavage Z-score (30 min): -0.638 (inactive)

Sequence: CAKVVTSTWVAGNASASA [HC2154]
- furin cleavage Z-score (7.5 min): -1.02 (inactive)
- furin cleavage Z-score (15 min): 1.09
- furin cleavage Z-score (30 min): -1.67 (inactive)

Sequence: CATTPCWGSWAGNASASA [HC67]
- furin cleavage Z-score (7.5 min): 0.261 (inactive)
- furin cleavage Z-score (15 min): 1.14
- furin cleavage Z-score (30 min): 1.23

Sequence: CATTPCMGSWAGNASASA [HC68]
- furin cleavage Z-score (7.5 min): 1.12
- furin cleavage Z-score (15 min): 0.786 (inactive)
- furin cleavage Z-score (30 min): -0.593 (inactive)

Sequence: CATTPCIGSWAGNASASA [HC65]
- furin cleavage Z-score (7.5 min): 0.499 (inactive)
- furin cleavage Z-score (15 min): 3.77 (active)
- furin cleavage Z-score (30 min): 2

Sequence: CAAMGRGKRQAGNASASA [FS-1184]
- furin cleavage Z-score (7.5 min): 9.02 (active)
- furin cleavage Z-score (15 min): 8.89 (active)
- furin cleavage Z-score (30 min): 8.8 (active)

Sequence: CAEKRRSADIAGNASASA [FS-2630]
- furin cleavage Z-score (7.5 min): -0.771 (inactive)
- furin cleavage Z-score (15 min): -1.51 (inactive)
- furin cleavage Z-score (30 min): -0.666 (inactive)

Sequence: CAALDRTKRQAGNASASA [FS-579]
- furin cleavage Z-score (7.5 min): 11.8 (active)
- furin cleavage Z-score (15 min): 12.8 (active)
- furin cleavage Z-score (30 min): 11 (active)

Sequence: CAGKSRNKRQAGNASASA [FS-243]
- furin cleavage Z-score (7.5 min): 10.4 (active)
- furin cleavage Z-score (15 min): 10.6 (active)
- furin cleavage Z-score (30 min): 10.1 (active)

Sequence: CASDSRHSRQAGNASASA [FS-1612]
- furin cleavage Z-score (7.5 min): 0.00727 (inactive)
- furin cleavage Z-score (15 min): 0.0993 (inactive)
- furin cleavage Z-score (30 min): 0.17 (inactive)

Sequence: CAAGVAGALVAGNASASA [HC1089]
- furin cleavage Z-score (7.5 min): -0.652 (inactive)
- furin cleavage Z-score (15 min): -0.752 (inactive)
- furin cleavage Z-score (30 min): 0.946 (inactive)

Sequence: CAGPGEGAVQAGNASASA [HC1114]
- furin cleavage Z-score (7.5 min): -0.225 (inactive)
- furin cleavage Z-score (15 min): -1.41 (inactive)
- furin cleavage Z-score (30 min): -1.21 (inactive)

Sequence: CAEKTRHARQAGNASASA [FS-1520]
- furin cleavage Z-score (7.5 min): 8.09 (active)
- furin cleavage Z-score (15 min): 8.28 (active)
- furin cleavage Z-score (30 min): 7.03 (active)
